From PubChem BioAssay (Tox21)
Records with an inconclusive call do not appear. Active and inactive are the calls of the source. The call rests on the fitted dose curve; in most records, active means well fitted cell-killing curve with a large enough effect in the repeat runs; inconclusive means weak or mixed curves, or effect the other way; inactive means no such curve, though single readings can be large or run the other way.

Assay: qHTS assay to identify small molecule antagonists of the glucocorticoid receptor (GR) signaling pathway - cell viability counter screen (AID 720693); further: nearly all actives have a fitted effect of over 55% in size
Conditions: GR-bla HeLa viability, CellTiter-Glo luminescence, 18 h, with 5 nM dexamethasone present; series mostly up to 58.5 µM; viability change, negative = cytotoxic: at the top concentration
Source text: National Center for Advancing Translational Sciences [NCATS]
NIH Chemical Genomics Center [NCGC]
U.S. Environmental Protection Agency [EPA]
National Institutes of Environmental Health Sciences [NIEHS]
National Toxicology Program [NTP]
U.S. Food and Drug Administration [FDA]
The Glucocorticoid receptor (GR) is one of the members of the nuclear receptor family of ligand-dependent transcription factors. GR plays a critical role in carbohydrate, protein and lipid metabolisms and programmed cell death. CellSensor GR-bla HeLa cell line (Invitrogen) contains a beta-lactamase reporter gene under the control of the glucocorticoid response element stably integrated into HeLa cells, a cervical cancer cell line that expresses glucocorticoid receptor. The activation of the reporter gene under culture conditions can be detected by fluorescence intensity. This cell line has been used to screen the Tox21 10K compound library and to identify the compounds that inhibit the GR signaling. The cytotoxicity of the Tox21 compound library against the GR-bla HeLa cell line was tested in parallel by measuring the cell viability using CellTiter-Glo assay in the same wells.
Tox21 Assay Protocol Summary:
The GR-bla HeLa cells were dispensed at 1500 cells/5 ul/well in 1536-well black wall/clear bottom plates using a Multidrop Combi (ThermoFisher Scientific, Waltham, MA) dispenser. After the assay plates were incubated at a 37 C/5% CO2 incubator for 4 hours, 23 nL of compounds dissolved in DMSO, positive controls or DMSO only was transferred to the assay plate by a pintool station (Kalypsys, San Diego, CA), followed by addition of 1 uL of dexamethasone (5 nM, final concentration in the well). The plates were incubated at 37 C for 18 hours. After 1 uL of LiveBLAzerTM B/G FRET substrate was added using a Flying Reagent Dispenser (Aurora Discovery, San Diego, CA), the plates were incubated at room temperature (RT) for 2 hours, and fluorescence intensity was measured by an Envision plate reader (PerkinElmer, Shelton, CT). After measurement of bla assay, 3 ul CellTiter-Glo (Promega, Madison, WI) was added to measure the cytotoxicity and the plates were then incubated at RT for 30 min. The luminescence was measured using a ViewLux (Perkin Elmer) plate reader.
On the % scale 0 is the no-effect control and ±100 the full control effect.

Row | SMILES | viability change, negative = cytotoxic | outcome
1 | NC1=NCC2c3ccccc3Cc3ccccc3N12 (stereo not given) | -3.28% (inactive) | 
2 | CC1=C(O)C(=O)OC1C (stereo not given) | 1.5% (inactive) | 
3 | CCCCCCCCc1ccc(S(=O)(=O)O)cc1 | -2.39% (inactive) | 
4 | CN(C)CCOc1ccccc1Cc1ccccc1 | 4.56% (inactive) | 
5 | O=c1[nH]c(=O)n([C@H]2C[C@H](O)[C@@H](CO)O2)cc1C(F)(F)F | -6.78% (inactive) | 
6 | NC/C=C/C(=O)O | -3.4% (inactive) | 
7 | CN(C)CC[C@@H](c1ccc(Cl)cc1)c1ccccn1 | 2.3% (inactive) | 
8 | CCCC1CCC(=O)O1 (stereo not given) | 7.28% (inactive) | 
9 | CCN[C@H]1CN(CCCOC)S(=O)(=O)c2sc(S(N)(=O)=O)cc21 | -0.296% [at 27 µM] (inactive) | 
10 | O=C1CCC(C2CCCCC2)CC1 | 20.8% (inactive) | 
11 | CCCCCCOc1ccc(N)cc1 | 1.63% (inactive) | 
12 | Cc1ccc(C)c(N)c1 | -0.56% (inactive) | 
13 | CC(C)C[C@H](NC(=O)OCC1c2ccccc2-c2ccccc21)C(=O)O | 17.4% (inactive) | 
14 | COc1ccccc1N1CCN(CCCNc2cc(=O)n(C)c(=O)n2C)CC1 |  | inactive
15 | NC(=O)Cc1cccc(C(=O)c2ccccc2)c1N | 0.652% (inactive) | 
16 | O=C(O)[C@@H](O)[C@H](O)[C@H](O)[C@@H](O)C(=O)O | 2.87% (inactive) | 
17 | C1CSCCS1 | 2.3% (inactive) | 
18 | O=C(O)CN(CCN(CC(=O)O)CC(=O)O)CCN(CC(=O)O)CC(=O)O | 4.65% (inactive) | 
19 | O=C(O)c1ccccc1Nc1cc(Cl)ccc1C(=O)O | -0.818% (inactive) | 
20 | NNS(=O)(=O)c1ccc(Oc2ccc(S(=O)(=O)NN)cc2)cc1 | 3.01% (inactive) | 

Row | SMILES | viability change, negative = cytotoxic | outcome
21 | CC(=O)Nc1ccc(C)c(Cl)c1 | -0.279% (inactive) | 
22 | CCN(CCCc1ccccc1)CCCc1ccccc1 | -1.47% [at 27 µM] (inactive) | 
23 | CC(C)C(=O)OCC(C)(C)C(O)C(C)C (stereo not given) | 0.421% [at 78.9 µM] (inactive) | 
24 | CC1CN(c2ccccc2)NC1=O (stereo not given) | 1.02% (inactive) | 
25 | C1CCOC1 | -0.16% [at 78.9 µM] (inactive) | 
26 | CCN(CC)CCNC(=O)COc1ccc(Cl)cc1 | 6.71% (inactive) | 
27 | CCCCNc1cc(C(=O)O)cc(S(N)(=O)=O)c1Oc1ccccc1 | 7.22% [at 27 µM] (inactive) | 
28 | O=[N+]([O-])c1nccn1CO[C@@H](CO)[C@H](O)CO | -1.74% (inactive) | 
29 | CC(=O)OC(C)OC(C)=O | -2.53% [at 78.9 µM] (inactive) | 
30 | CC(=O)OC1C2(C)CCC(C2)C1(C)C (stereo not given) | 3.16% (inactive) | 
31 | CCCCc1ccc2nc(NC(=O)OC)[nH]c2c1 | -28.8% [at 27 µM] (inactive) | 
32 | CCCCCCCOC(=O)CCC | 20.5% (inactive) | 
33 | COc1ccc(S(=O)(=O)Nc2nnc(CC(C)C)s2)cc1 |  | inactive
34 | CC(C)(C)C1CCCCC1=O (stereo not given) | -0.348% (inactive) | 
35 | CCCCCCCCCCCCCCCCOP(=O)([O-])OCC[N+](C)(C)C | 5.21% (inactive) | 
36 | CCCNC(C)C(=O)Nc1c(C)csc1C(=O)OC (stereo not given) | 9.33% [at 27 µM] (inactive) | 
37 | CN1CCN(c2c(F)cc3c(=O)c(C(=O)O)cn4c3c2SCC4)CC1 | -5.86% (inactive) | 
38 | CCCCCCCCCCCCOCCOS(=O)(=O)O | -9.86% (inactive) | 
39 | C=CCCC=C | -2.9% [at 78.9 µM] (inactive) | 
40 | Cc1cc2c(s1)Nc1ccccc1N=C2N1CCN(C)CC1 | -1.93% (inactive) | 
